“And” between values parts separate entries of the source, which are not always exact repeats. Identical values can stand only once. The source made the active and inactive calls. How the calls were made is not given here. Non-standard residues stand in square brackets, D forms with d. Residues, ends and D or L forms follow the SMILES beside them. pGlu = O=C1CC[C@@H](C(=O)O)N1; Thz = O=C(O)[C@@H]1CSCN1
tested on: Neuropilin-2 / VEGF-C interaction (human); assay: small molecules blocking Neuropilin-2/VEGF-C interaction – biochemical, microplate binding format, z-score (AID 743281); settings: microplate NRP2/VEGF-C binding assay; active compounds read low; on z-score: test concentration not given here

outcome, inactive:
O=C1CN2Cc3c(ccc(Cl)c3Cl)N=C2N1, COC(=O)C[C@](O)(CCCC(C)(C)O)C(=O)O[C@@H]1C(OC)=C[C@]23CCCN2CCc2cc4c(cc2[C@H]13)OCO4, CN(C)CCc1c[nH]c2ccc(Cn3cncn3)cc12, COc1ccc2[nH]c(S(=O)Cc3ncc(C)c(OC)c3C)nc2c1 (centres undefined), Cc1cc2c(s1)Nc1ccccc1N=C2N1CCN(C)CC1

z-score, inactive:
CNCC[C@H](Oc1cccc2ccccc12)c1cccs1 0.369 and 0.383, O=c1[nH]c(=O)n(C2CCCO2)cc1F (centres undefined) -1.02, CSc1nc2cc(Oc3cccc(Cl)c3Cl)c(Cl)cc2[nH]1 0.432, COc1ccc(C[C@H](C)NC[C@@H](O)c2ccc(O)c(NC=O)c2)cc1 -0.584, CC(C)C[C@H](NC(=O)[C@@H](O)[C@H](N)Cc1ccccc1)C(=O)O 0.0206, C[C@@H](c1ncncc1F)[C@](O)(Cn1cncn1)c1ccc(F)cc1F 1.15, CN(C)CCCC1(c2ccc(F)cc2)OCc2cc(C#N)ccc21 (centres undefined) 0.0126, CCOC(=O)c1ccc(OC(=O)CCCCCN=C(N)N)cc1 -0.315, Cc1c(C(=O)NN2CCCCC2)nn(-c2ccc(Cl)cc2Cl)c1-c1ccc(I)cc1 0.177, CC(C)NCC(O)c1ccc(NS(C)(=O)=O)cc1 (centres undefined) -0.291, CC(=O)NC[C@H]1CN(c2ccc(N3CCOCC3)c(F)c2)C(=O)O1 0.877, CC(CCCCC(=O)Nc1ccc(C(F)(F)F)cc1)NCCc1cnc[nH]1 (centres undefined) -0.258, O=C1CC[C@@H](C(=O)N2CSC[C@H]2C(=O)O)N1 ([pGlu]-[Thz]-OH) -0.307, CN/C(=C\[N+](=O)[O-])NCCSCc1csc(CN(C)C)n1 0.209, CNCC[C@@H](Oc1ccccc1C)c1ccccc1 0.0903, Cc1cccc(CCN2CCC(C(=O)c3ccc(NS(C)(=O)=O)cc3)CC2)n1 -0.668, CN(C)CCOc1ccc(/C(=C(/CCCl)c2ccccc2)c2ccccc2)cc1 -0.537, CN1CC(=O)N2[C@H](c3ccc4c(c3)OCO4)c3[nH]c4ccccc4c3C[C@@H]2C1=O 1.08, C[C@H]1O[C@H](O[C@H]2[C@H](O)[C@@H](O)[C@@H](O[C@H]3[C@H](O)[C@@H](O)C(O)O[C@@H]3CO)O[C@@H]2CO)[C@H](O)[C@@H](O)[C@@H]1N[C@H]1C=C(CO)[C@@H](O)[C@H](O)[C@H]1O (some centres undefined) -1.33, CCCCN1CCCC1CNC(=O)c1cc(C#N)c2ccccc2c1OC (centres undefined) 1.01, CN1[C@@H]2CCC[C@H]1CC(NC(=O)c1nn(C)c3ccccc13)C2 (some centres undefined) 1.21, COc1c(N2C[C@@H]3CCCN[C@@H]3C2)c(F)cc2c(=O)c(C(=O)O)cn(C3CC3)c12 -1.5, COc1nc(C)nc(Cl)c1NC1=NCCN1 -0.63

tested on: not listed separately; assay: modulation of C. elegans fzo-1 (AID 1259413);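 further: fzo-1 mutant C. elegans worms in liquid wells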; settings: C. elegans fzo-1 modulator screen, mean read-out; active compounds read high

Mean signal, inactive:
O=C1CN2Cc3c(ccc(Cl)c3Cl)N=C2N1 210, COC(=O)C[C@](O)(CCCC(C)(C)O)C(=O)O[C@@H]1C(OC)=C[C@]23CCCN2CCc2cc4c(cc2[C@H]13)OCO4 211, CNCC[C@H](Oc1cccc2ccccc12)c1cccs1 220, O=c1[nH]c(=O)n(C2CCCO2)cc1F (centres undefined) 283, CSc1nc2cc(Oc3cccc(Cl)c3Cl)c(Cl)cc2[nH]1 206, CN(C)CCc1c[nH]c2ccc(Cn3cncn3)cc12 236, COc1ccc(C[C@H](C)NC[C@@H](O)c2ccc(O)c(NC=O)c2)cc1 235, CC(C)C[C@H](NC(=O)[C@@H](O)[C@H](N)Cc1ccccc1)C(=O)O 255, C[C@@H](c1ncncc1F)[C@](O)(Cn1cncn1)c1ccc(F)cc1F 264, CN(C)CCCC1(c2ccc(F)cc2)OCc2cc(C#N)ccc21 (centres undefined) 220, CCOC(=O)c1ccc(OC(=O)CCCCCN=C(N)N)cc1 243, Cc1c(C(=O)NN2CCCCC2)nn(-c2ccc(Cl)cc2Cl)c1-c1ccc(I)cc1 229, CC(C)NCC(O)c1ccc(NS(C)(=O)=O)cc1 (centres undefined) 233, CC(=O)NC[C@H]1CN(c2ccc(N3CCOCC3)c(F)c2)C(=O)O1 269, CC(CCCCC(=O)Nc1ccc(C(F)(F)F)cc1)NCCc1cnc[nH]1 (centres undefined) 233, O=C(c1ccc(OCCN2CCCCC2)cc1)c1c(-c2ccc(O)cc2)sc2cc(O)ccc12 205, O=C1CC[C@@H](C(=O)N2CSC[C@H]2C(=O)O)N1 ([pGlu]-[Thz]-OH) 225, CN/C(=C\[N+](=O)[O-])NCCSCc1csc(CN(C)C)n1 274, CNCC[C@@H](Oc1ccccc1C)c1ccccc1 246, Cc1cccc(CCN2CCC(C(=O)c3ccc(NS(C)(=O)=O)cc3)CC2)n1 229, CN(C)CCOc1ccc(/C(=C(/CCCl)c2ccccc2)c2ccccc2)cc1 204, CC(C)(S)C(N)C(=O)O (centres undefined) 224, CC[C@H]1OC(=O)[C@H](C)[C@@H](O[C@H]2C[C@@](C)(OC)[C@@H](O)[C@H](C)O2)[C@H](C)[C@@H](O[C@@H]2O[C@H](C)C[C@H](N(C)C)[C@H]2O)[C@](C)(O)C[C@@H](C)CN(C)[C@H](C)[C@@H](O)[C@]1(C)O 266, NCC(O)c1ccc(O)c(O)c1 (centres undefined) 234, CN1CC(=O)N2[C@H](c3ccc4c(c3)OCO4)c3[nH]c4ccccc4c3C[C@@H]2C1=O 261, Cc1cnc(C(=O)NCCc2ccc(S(=O)(=O)NC(=O)NC3CCCCC3)cc2)cn1 228, C/C(=C\C(=O)OCCCCCCCCC(=O)O)C[C@@H]1OC[C@H](C[C@@H]2O[C@H]2[C@@H](C)[C@H](C)O)[C@@H](O)[C@H]1O 235, C[C@H]1O[C@H](O[C@H]2[C@H](O)[C@@H](O)[C@@H](O[C@H]3[C@H](O)[C@@H](O)C(O)O[C@@H]3CO)O[C@@H]2CO)[C@H](O)[C@@H](O)[C@@H]1N[C@H]1C=C(CO)[C@@H](O)[C@H](O)[C@H]1O (some centres undefined) 228, CCCCN1CCCC1CNC(=O)c1cc(C#N)c2ccccc2c1OC (centres undefined) 308, COc1ccc2[nH]c(S(=O)Cc3ncc(C)c(OC)c3C)nc2c1 (centres undefined) 220, CN1[C@@H]2CCC[C@H]1CC(NC(=O)c1nn(C)c3ccccc13)C2 (some centres undefined) 239, COc1c(N2C[C@@H]3CCCN[C@@H]3C2)c(F)cc2c(=O)c(C(=O)O)cn(C3CC3)c12 299, CCN(CC)CC#CCOC(=O)C(O)(c1ccccc1)C1CCCCC1 (centres undefined) 265, COc1nc(C)nc(Cl)c1NC1=NCCN1 246, CC(Cc1ccc(O)c(O)c1)(NN)C(=O)O (centres undefined) 254, Cc1cc2c(s1)Nc1ccccc1N=C2N1CCN(C)CC1 245

Reference: PubChem BioAssay
